According to PubChem BioAssay AID1159580 (chemical genetic matrix, 2015):
The campaign covered roughly 5,500 compounds. About 2,000 (36%) were called active. Not shown: some 18% with an inconclusive outcome. No stated cut-off is given here; in the data, active means normalized growth mostly below about 0.91 (no sharp cut-off); inconclusive means no clear call, values can overlap the other calls; inactive means mostly above about 0.92. This is one part of the list.

Test: chemical genetic growth profiling, strain panel (AID 1159580);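 further: tested at 20 µM; growth read once vehicle control cultures reached saturation at 30 °C; 1 = growth at the plate median or of vehicle wells; lower values mean less growth of the strain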
Details: S. cerevisiae deletion strains, growth OD
[1] = locus YDR150W, strain NUM1, active compounds read low
[2] = locus YGR078C, strain PAC10, active compounds read low
[3] = locus YMR263W, strain SAP30, active compounds read low
[4] = locus YNL322C, strain KRE1, active compounds read low
[5] = locus YPL241C, strain CIN2, active compounds read low

Measured: normalized growth

COc1ccc(S(=O)(=O)Nc2cc(C)c(C)cc2[N+](=O)[O-])c(OC)c1
inactive: locus YAL013W, strain DEP1, active compounds read low 1.01 | locus YBR229C, strain ROT2, active compounds read low 1 | locus YCL061C, strain MRC1, active compounds read low 1 | locus YDL101C, strain DUN1, active compounds read low 1.01 | [1] 0.885 | locus YEL061C, strain CIN8, active compounds read low 1.01 | [2] 0.995 | locus YGR229C, strain SMI1, active compounds read low 1.01 | locus YHR030C, strain SLT2, active compounds read low 0.991 | locus YHR087W, strain rtc3, active compounds read low 1 | locus YJR043C, strain POL32, active compounds read low 1 | locus YJR075W, strain HOC1, active compounds read low 1.01 | locus YKL190W, strain CNB1, active compounds read low 1.02 | locus YLR039C, strain RIC1, active compounds read low 0.968 | locus YLR058C, strain SHM2 (second series), active compounds read low 1 | locus YLR085C, strain ARP6, active compounds read low 1.04 | locus YLR262C, strain YPT6, active compounds read low 0.967 | locus YML094W, strain GIM5, active compounds read low 0.983 | locus YMR219W, strain ESC1, active compounds read low 0.999 | [3] 0.973 | locus YNL128W, strain TEP1, active compounds read low 1.02 | locus YNL153C, strain GIM3, active compounds read low 1.02 | locus YNL298W, strain CLA4 (second series), active compounds read low 1.04 | [4] 0.989 | locus YNR030W, strain Alg12, active compounds read low 0.998 | locus YPL055C, strain LGE1, active compounds read low 0.889 | [5] 1.03 | locus YPR135W, strain CTF4, active compounds read low 0.946

Ic1ccccc1CNC1C2CCN(CC2)C1C(c1ccccc1)c1ccccc1 (configuration not stated)
inactive: locus YAL040C, strain CLN3, active compounds read low 0.998 | locus YCL061C, strain MRC1 (second series), active compounds read low 0.984 | [1] 0.996 | locus YDR363W, strain ESC2, active compounds read low 0.977 | locus YER002W, strain NOP16, active compounds read low 1.05 | [2] 1 | [3] 0.998 | locus YMR307W, strain GAS1, active compounds read low 0.989 | locus YNL175C, strain NOP13, active compounds read low 1.05 | locus YNL197C, strain WHI3, active compounds read low 1.07 | locus YNL224C, strain SQS1, active compounds read low 1.05 | [4] 1 | locus YOR083W, strain WHI5 (second series), active compounds read low 1.05 | [5] 0.998
